# Data taken from the supplement of paper PMC11732987, “Enantioselective OTUD7B fragment discovery through chemoproteomics screening and high-throughput optimisation” (Communications Chemistry, 2025).
# Unmarked numbers belong to inactive results.
# Columns and labels:
# Assay in all cases: log2 ratio of Biotin-Ahx-Ub-VS probe labelling (fragment/DMSO); higher = less target engagement (more negative = stronger competition), active = hit call of the paper (q ≤ 0.05, log2 ratio ≤ -1)
# Conditions in all cases: compound concentration: 200 uM; treatment time: 3 h
# USP42 = target: T1, USP42 (UniProt Q9H9J4)
# T1 sequence (whole entry): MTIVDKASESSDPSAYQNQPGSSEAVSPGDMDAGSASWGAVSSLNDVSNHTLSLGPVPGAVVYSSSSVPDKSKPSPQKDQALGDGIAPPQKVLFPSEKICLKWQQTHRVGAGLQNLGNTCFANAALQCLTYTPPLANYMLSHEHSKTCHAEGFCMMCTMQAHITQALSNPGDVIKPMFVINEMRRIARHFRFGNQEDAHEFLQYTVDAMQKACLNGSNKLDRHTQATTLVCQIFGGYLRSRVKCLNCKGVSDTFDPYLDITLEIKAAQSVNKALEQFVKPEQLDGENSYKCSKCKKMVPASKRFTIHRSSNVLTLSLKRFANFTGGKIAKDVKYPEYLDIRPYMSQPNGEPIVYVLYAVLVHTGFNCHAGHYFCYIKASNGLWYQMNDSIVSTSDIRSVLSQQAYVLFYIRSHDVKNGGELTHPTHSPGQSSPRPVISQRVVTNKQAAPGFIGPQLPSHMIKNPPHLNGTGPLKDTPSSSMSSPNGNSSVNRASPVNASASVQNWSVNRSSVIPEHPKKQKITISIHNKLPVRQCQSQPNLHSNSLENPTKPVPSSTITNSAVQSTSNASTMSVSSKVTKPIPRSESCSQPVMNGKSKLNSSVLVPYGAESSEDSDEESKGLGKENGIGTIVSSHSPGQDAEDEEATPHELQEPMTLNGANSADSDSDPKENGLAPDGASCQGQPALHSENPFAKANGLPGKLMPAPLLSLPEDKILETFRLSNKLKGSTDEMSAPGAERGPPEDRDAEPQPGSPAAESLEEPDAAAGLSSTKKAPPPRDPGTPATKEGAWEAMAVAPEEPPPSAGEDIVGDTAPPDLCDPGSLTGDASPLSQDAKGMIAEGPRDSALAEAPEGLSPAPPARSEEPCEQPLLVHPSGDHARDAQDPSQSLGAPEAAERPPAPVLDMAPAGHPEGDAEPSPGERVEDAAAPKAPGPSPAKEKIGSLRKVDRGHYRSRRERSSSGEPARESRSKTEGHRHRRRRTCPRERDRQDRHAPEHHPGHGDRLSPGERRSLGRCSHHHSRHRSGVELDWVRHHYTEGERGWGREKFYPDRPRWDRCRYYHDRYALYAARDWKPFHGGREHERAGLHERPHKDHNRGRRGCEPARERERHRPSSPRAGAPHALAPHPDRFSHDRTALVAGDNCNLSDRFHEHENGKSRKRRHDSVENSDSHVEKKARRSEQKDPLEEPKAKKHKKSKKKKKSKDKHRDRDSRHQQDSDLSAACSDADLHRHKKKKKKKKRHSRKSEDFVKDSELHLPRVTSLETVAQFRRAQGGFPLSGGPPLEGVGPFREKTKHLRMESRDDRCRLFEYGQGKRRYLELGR
# How it was run: (§1)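 Using Biotin-Ahx-Ub-VS at 0.5 µM final for 1 h, DUBs were labelled in HEK293T lysate (495 µg per sample) that had first been treated in triplicate with fragment at 200 µM or vehicle for 3 h. NeutrAvidin enrichment, LysC and trypsin digestion and diaPASEF LC-MS/MS followed. Spectronaut label-free quantities were global-median-normalised. Values are average log2 fragment/vehicle ratios by unpaired t-test, using proteins with ≥2 unique peptides.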
# USP46 = USP46 (UniProt P62068)
# How it was run: as §1
# USP47 = target: T2, USP47 (UniProt Q96K76)
# T2 sequence (whole entry): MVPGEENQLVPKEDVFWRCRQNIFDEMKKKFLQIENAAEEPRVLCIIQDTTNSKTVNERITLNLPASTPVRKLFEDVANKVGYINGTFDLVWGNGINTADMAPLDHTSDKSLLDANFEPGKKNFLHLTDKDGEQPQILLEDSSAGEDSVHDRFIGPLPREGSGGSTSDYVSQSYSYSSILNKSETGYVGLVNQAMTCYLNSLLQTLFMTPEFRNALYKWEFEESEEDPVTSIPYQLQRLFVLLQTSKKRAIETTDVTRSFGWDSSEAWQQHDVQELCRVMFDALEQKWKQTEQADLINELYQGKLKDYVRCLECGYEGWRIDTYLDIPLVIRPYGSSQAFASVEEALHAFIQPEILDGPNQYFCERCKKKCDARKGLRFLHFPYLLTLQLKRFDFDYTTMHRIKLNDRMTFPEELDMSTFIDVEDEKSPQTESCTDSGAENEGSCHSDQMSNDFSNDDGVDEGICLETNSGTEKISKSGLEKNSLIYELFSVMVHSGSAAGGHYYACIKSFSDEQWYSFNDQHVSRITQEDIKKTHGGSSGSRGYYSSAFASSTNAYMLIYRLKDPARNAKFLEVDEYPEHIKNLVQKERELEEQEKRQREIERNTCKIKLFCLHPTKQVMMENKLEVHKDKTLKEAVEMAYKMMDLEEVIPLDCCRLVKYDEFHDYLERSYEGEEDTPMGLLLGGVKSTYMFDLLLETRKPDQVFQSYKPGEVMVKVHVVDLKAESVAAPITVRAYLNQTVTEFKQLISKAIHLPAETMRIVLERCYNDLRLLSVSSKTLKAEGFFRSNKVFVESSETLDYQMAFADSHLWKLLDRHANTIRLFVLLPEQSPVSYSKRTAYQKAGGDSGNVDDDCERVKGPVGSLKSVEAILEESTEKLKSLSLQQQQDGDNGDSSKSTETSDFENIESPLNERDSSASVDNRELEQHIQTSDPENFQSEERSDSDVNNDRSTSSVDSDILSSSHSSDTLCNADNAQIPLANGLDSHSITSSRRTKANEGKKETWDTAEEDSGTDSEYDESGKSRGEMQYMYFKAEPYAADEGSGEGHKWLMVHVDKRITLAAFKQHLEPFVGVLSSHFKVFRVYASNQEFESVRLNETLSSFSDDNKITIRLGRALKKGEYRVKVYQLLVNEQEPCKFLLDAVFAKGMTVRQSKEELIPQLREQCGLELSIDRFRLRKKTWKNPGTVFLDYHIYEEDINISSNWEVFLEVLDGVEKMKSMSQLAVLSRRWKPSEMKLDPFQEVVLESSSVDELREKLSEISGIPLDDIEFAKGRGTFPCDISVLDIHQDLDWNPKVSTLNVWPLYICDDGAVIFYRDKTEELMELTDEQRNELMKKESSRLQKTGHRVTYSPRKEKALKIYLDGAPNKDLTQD
# How it was run: as §1
# USP48 = target: T3, USP48 (UniProt Q86UV5)
# T3 sequence (whole entry): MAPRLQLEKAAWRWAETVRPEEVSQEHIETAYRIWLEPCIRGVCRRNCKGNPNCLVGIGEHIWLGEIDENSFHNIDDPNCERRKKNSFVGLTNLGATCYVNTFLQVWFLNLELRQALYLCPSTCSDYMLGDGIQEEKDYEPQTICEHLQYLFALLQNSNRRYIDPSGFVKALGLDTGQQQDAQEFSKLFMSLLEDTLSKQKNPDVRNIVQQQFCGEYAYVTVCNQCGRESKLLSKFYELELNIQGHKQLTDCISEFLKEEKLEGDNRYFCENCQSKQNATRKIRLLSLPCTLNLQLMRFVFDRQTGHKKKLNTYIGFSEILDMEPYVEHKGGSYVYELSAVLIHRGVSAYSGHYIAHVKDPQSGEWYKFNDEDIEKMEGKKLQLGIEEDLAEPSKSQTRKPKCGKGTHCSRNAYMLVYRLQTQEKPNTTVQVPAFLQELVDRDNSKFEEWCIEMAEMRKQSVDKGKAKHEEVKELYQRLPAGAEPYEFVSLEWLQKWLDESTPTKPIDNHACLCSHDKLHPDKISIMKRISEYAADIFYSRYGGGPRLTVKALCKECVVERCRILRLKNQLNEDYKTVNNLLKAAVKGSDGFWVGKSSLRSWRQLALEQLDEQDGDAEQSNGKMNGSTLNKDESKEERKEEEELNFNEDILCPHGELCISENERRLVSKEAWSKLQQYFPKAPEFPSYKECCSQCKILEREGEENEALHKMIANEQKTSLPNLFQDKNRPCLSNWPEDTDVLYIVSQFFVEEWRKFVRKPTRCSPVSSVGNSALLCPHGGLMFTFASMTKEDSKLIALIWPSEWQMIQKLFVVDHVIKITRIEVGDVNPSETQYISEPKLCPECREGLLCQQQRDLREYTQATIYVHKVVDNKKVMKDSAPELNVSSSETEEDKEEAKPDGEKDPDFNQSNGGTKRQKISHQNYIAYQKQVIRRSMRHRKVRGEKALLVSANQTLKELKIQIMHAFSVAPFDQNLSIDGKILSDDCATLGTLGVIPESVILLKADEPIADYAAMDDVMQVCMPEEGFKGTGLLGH
# How it was run: as §1
# USP5 = target: T4, USP5 (UniProt P45974)
# T4 sequence (whole entry): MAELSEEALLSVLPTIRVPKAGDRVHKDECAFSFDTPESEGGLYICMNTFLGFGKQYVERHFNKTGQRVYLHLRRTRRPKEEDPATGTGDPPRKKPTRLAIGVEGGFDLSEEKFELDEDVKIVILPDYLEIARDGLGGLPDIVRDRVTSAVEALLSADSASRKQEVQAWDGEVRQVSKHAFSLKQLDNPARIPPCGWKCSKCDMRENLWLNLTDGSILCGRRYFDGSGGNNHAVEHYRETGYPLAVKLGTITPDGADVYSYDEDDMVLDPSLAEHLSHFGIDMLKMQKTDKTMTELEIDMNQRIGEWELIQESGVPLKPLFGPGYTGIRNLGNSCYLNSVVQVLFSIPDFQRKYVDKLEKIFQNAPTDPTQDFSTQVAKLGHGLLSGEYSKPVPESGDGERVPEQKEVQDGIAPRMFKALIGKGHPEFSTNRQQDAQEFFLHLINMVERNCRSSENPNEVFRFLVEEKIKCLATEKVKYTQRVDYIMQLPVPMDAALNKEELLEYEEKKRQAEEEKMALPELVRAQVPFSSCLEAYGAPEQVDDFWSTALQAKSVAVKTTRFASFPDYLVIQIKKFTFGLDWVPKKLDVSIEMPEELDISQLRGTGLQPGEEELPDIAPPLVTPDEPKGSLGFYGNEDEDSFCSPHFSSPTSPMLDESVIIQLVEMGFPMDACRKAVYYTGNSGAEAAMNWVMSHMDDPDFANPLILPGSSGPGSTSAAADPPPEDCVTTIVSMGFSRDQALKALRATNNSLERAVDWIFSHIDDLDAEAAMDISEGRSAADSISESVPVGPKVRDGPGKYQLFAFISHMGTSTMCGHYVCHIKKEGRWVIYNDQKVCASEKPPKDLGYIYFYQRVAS
# How it was run: as §1
# USP54 = USP54 (UniProt Q70EL1)
# How it was run: as §1
# USP7 = USP7 (UniProt Q93009)
# How it was run: as §1
# USP8 = target: T5, USP8 (UniProt P40818)
# T5 sequence (whole entry): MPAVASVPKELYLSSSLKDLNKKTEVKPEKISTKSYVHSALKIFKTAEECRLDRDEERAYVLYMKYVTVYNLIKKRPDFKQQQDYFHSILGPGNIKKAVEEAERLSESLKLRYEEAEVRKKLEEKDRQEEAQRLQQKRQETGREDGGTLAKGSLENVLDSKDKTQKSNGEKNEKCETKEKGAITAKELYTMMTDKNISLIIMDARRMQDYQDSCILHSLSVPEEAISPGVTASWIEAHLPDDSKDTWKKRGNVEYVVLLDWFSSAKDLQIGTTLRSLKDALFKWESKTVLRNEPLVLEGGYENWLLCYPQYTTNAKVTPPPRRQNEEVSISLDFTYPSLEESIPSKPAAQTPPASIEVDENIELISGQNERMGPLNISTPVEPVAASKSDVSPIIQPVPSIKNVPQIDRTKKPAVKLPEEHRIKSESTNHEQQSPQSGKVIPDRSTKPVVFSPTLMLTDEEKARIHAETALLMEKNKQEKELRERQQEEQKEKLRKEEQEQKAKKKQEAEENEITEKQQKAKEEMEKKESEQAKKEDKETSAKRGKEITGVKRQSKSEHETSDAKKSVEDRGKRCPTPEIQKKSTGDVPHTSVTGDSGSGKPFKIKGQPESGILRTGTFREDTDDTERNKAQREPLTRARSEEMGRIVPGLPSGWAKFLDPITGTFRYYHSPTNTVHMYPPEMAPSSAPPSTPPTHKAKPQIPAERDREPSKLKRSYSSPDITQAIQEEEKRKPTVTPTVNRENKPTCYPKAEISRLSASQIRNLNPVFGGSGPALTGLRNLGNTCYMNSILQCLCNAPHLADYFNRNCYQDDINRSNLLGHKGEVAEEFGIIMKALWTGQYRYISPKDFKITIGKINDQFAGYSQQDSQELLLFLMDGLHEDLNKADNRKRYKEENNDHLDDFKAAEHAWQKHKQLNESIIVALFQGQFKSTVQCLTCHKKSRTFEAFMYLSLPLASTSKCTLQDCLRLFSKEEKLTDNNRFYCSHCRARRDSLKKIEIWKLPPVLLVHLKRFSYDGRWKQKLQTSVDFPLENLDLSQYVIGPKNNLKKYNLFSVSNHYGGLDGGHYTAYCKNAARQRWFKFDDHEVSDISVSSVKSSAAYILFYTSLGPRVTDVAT
# How it was run: as §1
# USP46, sequence (P62068 whole entry): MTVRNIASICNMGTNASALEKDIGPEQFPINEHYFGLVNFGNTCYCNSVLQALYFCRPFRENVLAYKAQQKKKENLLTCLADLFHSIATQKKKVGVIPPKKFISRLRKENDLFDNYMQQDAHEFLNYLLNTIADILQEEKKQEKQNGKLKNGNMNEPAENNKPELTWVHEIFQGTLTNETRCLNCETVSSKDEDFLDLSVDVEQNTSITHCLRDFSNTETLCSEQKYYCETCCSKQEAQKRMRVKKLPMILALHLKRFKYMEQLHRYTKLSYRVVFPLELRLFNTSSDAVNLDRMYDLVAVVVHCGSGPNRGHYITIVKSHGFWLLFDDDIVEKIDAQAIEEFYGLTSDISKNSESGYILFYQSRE
# USP54, sequence (Q70EL1 whole entry): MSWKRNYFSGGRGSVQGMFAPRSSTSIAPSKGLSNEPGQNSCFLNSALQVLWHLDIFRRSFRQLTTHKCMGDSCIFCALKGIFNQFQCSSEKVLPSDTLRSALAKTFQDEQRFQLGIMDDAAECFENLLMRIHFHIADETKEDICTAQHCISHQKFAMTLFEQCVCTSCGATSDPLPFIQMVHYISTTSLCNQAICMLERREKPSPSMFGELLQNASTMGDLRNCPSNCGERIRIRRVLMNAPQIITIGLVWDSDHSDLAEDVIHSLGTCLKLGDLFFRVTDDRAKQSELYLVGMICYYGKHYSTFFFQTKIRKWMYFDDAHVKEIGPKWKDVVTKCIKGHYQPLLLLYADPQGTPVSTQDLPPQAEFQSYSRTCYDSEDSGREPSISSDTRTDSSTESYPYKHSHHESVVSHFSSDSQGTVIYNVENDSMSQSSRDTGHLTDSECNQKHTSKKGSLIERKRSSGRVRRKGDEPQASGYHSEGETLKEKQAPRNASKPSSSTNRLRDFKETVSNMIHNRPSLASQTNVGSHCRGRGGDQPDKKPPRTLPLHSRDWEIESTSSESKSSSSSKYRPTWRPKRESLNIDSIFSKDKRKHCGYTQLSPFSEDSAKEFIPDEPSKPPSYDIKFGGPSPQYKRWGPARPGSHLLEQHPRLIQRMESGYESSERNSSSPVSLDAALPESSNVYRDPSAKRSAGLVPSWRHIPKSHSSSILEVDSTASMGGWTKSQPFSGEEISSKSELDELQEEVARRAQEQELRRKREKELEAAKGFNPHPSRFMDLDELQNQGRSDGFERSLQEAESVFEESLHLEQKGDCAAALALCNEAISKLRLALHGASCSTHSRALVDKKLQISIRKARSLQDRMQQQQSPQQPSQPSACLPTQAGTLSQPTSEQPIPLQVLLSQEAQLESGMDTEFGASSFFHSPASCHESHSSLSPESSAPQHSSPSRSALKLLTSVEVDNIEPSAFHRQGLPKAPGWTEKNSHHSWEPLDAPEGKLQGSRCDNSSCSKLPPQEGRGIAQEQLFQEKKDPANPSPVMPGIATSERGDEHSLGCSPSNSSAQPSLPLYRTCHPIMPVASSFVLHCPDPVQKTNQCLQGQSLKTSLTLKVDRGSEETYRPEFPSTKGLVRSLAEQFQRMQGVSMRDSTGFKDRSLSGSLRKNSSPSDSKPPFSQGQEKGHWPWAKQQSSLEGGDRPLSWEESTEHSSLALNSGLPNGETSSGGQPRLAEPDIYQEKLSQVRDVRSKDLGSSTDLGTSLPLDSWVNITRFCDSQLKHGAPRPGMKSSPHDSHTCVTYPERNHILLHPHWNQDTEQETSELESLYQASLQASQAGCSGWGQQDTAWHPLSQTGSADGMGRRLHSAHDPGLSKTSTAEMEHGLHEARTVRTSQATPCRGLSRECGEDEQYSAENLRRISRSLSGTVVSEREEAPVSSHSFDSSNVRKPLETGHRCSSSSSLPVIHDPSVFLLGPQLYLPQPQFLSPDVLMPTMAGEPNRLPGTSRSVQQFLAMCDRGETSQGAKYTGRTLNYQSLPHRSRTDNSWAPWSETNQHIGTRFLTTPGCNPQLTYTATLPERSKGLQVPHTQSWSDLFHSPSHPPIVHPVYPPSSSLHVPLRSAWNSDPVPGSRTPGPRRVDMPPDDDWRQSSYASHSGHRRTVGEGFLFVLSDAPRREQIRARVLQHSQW
# USP7, sequence (Q93009 whole entry, looked up): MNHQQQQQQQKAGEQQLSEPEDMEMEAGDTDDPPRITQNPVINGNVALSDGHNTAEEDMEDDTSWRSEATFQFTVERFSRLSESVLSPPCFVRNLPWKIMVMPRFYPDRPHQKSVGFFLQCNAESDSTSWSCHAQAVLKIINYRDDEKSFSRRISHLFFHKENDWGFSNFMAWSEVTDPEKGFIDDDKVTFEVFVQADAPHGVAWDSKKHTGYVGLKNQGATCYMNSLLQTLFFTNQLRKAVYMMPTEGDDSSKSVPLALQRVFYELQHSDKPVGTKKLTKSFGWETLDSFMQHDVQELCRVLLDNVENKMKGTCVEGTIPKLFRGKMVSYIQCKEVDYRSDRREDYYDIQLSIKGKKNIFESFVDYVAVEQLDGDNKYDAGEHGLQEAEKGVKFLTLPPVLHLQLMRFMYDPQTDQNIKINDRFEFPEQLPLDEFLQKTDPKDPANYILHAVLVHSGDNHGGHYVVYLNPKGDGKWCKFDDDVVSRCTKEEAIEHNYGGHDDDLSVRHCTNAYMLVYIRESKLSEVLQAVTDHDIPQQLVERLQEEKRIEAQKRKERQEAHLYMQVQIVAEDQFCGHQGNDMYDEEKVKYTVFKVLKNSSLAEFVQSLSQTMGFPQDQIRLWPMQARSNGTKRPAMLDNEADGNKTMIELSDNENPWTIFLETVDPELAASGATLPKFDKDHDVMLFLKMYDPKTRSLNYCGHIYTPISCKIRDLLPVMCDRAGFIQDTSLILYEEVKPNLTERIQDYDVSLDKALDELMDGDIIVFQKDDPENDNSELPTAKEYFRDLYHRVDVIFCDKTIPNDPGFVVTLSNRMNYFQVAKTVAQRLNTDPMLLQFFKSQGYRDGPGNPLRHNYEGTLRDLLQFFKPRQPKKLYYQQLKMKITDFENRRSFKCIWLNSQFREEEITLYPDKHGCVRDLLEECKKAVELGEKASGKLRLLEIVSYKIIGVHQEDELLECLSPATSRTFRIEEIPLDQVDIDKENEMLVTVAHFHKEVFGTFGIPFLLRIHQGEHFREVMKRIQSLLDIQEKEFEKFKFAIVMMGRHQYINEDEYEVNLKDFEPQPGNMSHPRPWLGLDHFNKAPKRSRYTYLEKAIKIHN
smiles,measurement,setting,value
CC1Cc2ccccc2N1C(=O)CCl (stereo not drawn),log2 ratio of Biotin-Ahx-Ub-VS probe labelling,USP42,-0.0391
same,log2 ratio of Biotin-Ahx-Ub-VS probe labelling,USP46,-0.226
same,log2 ratio of Biotin-Ahx-Ub-VS probe labelling,USP47,-0.675
same,log2 ratio of Biotin-Ahx-Ub-VS probe labelling,USP48,-0.686
same,log2 ratio of Biotin-Ahx-Ub-VS probe labelling,USP5,0.363
same,log2 ratio of Biotin-Ahx-Ub-VS probe labelling,USP54,0.538
same,log2 ratio of Biotin-Ahx-Ub-VS probe labelling,USP7,-1.33 (active)
same,log2 ratio of Biotin-Ahx-Ub-VS probe labelling,USP8,-0.238
